Unmarked numbers belong to inactive results. How the calls were made is not given here.
B1: design_612_bdadb936-3f14-48ad-830f-718e38d81c30_715_dldesign_0_cycle1_af2pred (protein)
chain: IEQLAALARASYRAVRVAAENLAAGRLTPEQLKAAAQLAEGTEKLAKETAAAYNADPATKEKAAEFEELARFAKEVRDAARAAL
B2: design_612_bdadb936-3f14-48ad-830f-718e38d81c30_2254_dldesign_0_cycle1_af2pred (protein)
chain: GAAEAEEAARREEAKKLAEEYLKKVEEAAKESTGKAVEVMVKGVKELLEIGDKETANALAQEATRIISAAVRA
B3: design_613_5efed0bc-64ba-423b-b3f9-a246574e49bb_341_dldesign_0_cycle1_af2pred (protein)
chain: SEMIEKIKELGEEAKKIGKEGLAGTPEEMLKAAEKLRELMKEISRLAAEAMKESPEVEEIALAGGEALSIAAEEIAKLQAAAAAA
B4: design_612_bdadb936-3f14-48ad-830f-718e38d81c30_1696_dldesign_0_cycle1_af2pred (protein)
chain: SAEILAAQAKALELMKEAAKYNRKAGGKTAELALEAAKYATKAISYFATGEKKAEGEEEYKKAEEKLKEVKKKAA
B5: design_612_bdadb936-3f14-48ad-830f-718e38d81c30_1983_dldesign_0_cycle1_af2pred (protein)
chain: EEKVREEAKEAIEKAKEAVEKLKEAAKADPRLAVAAKAATAALEKAKELLEENPESALKLAKTTLDLAEATLAAAA
B6: design_612_bdadb936-3f14-48ad-830f-718e38d81c30_380_dldesign_0_cycle1_af2pred (protein)
chain: SQALQTQMLIANARNLAKNAEELLKKGDVEKAEKAVEALEKLAKIAGEASPEAGKEAGKLAEEARKKVEEFKK
B7: design_613_5efed0bc-64ba-423b-b3f9-a246574e49bb_304_dldesign_0_cycle1_af2pred (protein)
chain: AEAAKAAAVALAAAMLALADALAKAGDFGTALAIATLGARIVDTVVGPEAGAAFQAQRDAVISSNARAAIAAA
B8: design_612_bdadb936-3f14-48ad-830f-718e38d81c30_262_dldesign_0_cycle1_af2pred (protein)
chain: AKERVKELAKEIEKLAKEAPPEVAKHLKKAAEALKKGVEEGPGAMAEAVVTLAEAAAEAYKLDPEVGERLRRIAAEVARLAIEYQA
B9: design_612_bdadb936-3f14-48ad-830f-718e38d81c30_1961_dldesign_0_cycle1_af2pred (protein)
chain: MERLEKIEKRIEEIEKVVEEAEKKVKEGTITGEDALRLNKALAEARRIAEEAAKLDPELAKRAQAVAERASRVLVEGNKLLVA
B10: design_612_bdadb936-3f14-48ad-830f-718e38d81c30_1747_dldesign_0_cycle1_af2pred (protein)
chain: SAADVAAATQKALKKQAEKLLELAKEAAAKDKEEAKKYAKAAKKLAELMVLAGEQAGTGAEAKKEAEKIKKEVEKVVKEA
B11: design_612_bdadb936-3f14-48ad-830f-718e38d81c30_642_dldesign_0_cycle1_af2pred (protein)
chain: MREEARALLERAREALARARALAEAGGDGGEAVSLMVEALEAASRALRLARELGDEELAEEAERLLAEIRRATAAITQAVIDRA
B12: design_612_bdadb936-3f14-48ad-830f-718e38d81c30_501_dldesign_0_cycle1_af2pred (protein)
chain: DLLAKQKELSEKYERVAEIGEEARKLVGEEAAELSLKALTYYTKAMAAYAAGEATAAEAEKYEKKGEEYEKKLKELKEKELKK
B13: design_612_bdadb936-3f14-48ad-830f-718e38d81c30_1687_dldesign_0_cycle1_af2pred (protein)
chain: MELVKRAREILERAERAETVEELRRVLAEAARLAGEAARAAIADPATAAAANEALAIALEAMRVATERARAAR
B14: design_612_bdadb936-3f14-48ad-830f-718e38d81c30_1230_dldesign_0_cycle1_af2pred (protein)
chain: AAAAAVATAAADAMYKQAKKQAEEAFKAAKENPEEGKKLAESALKNFELAATLYAQAGDEAKAKAVLEEGKEKYEEIMKKIKEAE
B15: design_612_bdadb936-3f14-48ad-830f-718e38d81c30_973_dldesign_0_cycle1_af2pred (protein)
chain: GAATALAILKANLAAQVKAAAAGVGAKAAAETAKVLADSAAGIAKADPAVAAEAEKLAAEAKAASKEFAAKAEAAAAA
B16: design_612_bdadb936-3f14-48ad-830f-718e38d81c30_247_dldesign_0_cycle1_af2pred (protein)
chain: GALGRSVARDTARAFLADPEKGKEMADIAAGVGATDAAAGRAALEELLRLAKEHPEVAEQLEAAAKKVAAAIKQAEAAAA
B17: design_612_bdadb936-3f14-48ad-830f-718e38d81c30_2023_dldesign_0_cycle1_af2pred (protein)
chain: AEAETLGSLARGAISFLRTAAAYLRRKAAAAADPATAATLNAYADRLEALAEAAAKAVEEGKYEEAVALAEEGVALALEGAAAAA
B18: design_612_bdadb936-3f14-48ad-830f-718e38d81c30_271_dldesign_0_cycle1_af2pred (protein)
chain: AARAEALAAEGEALIEQALSDATLSEEERKALLNQAAHKFVAAAGALVADRGPAAQAEITALLSKAVEAKALAEA
B19: design_612_bdadb936-3f14-48ad-830f-718e38d81c30_1207_dldesign_0_cycle1_af2pred (protein)
chain: GAELLAKKAQELYKKAEELAKKAPESVEAAKKAQEYAQQSIATVAELFEKFPEAPQELKASLARIAAQAAKYYLDAQKLIKAA
B20: design_612_bdadb936-3f14-48ad-830f-718e38d81c30_773_dldesign_0_cycle1_af2pred (protein)
chain: SAAAEAQQRLNELLGRLTAATEAGAAVDPALASALAGKAFTELSKAHQYLLAGDVDAAQAELDKAEKLVKELEAAAAAAAAAAA
B21: design_612_bdadb936-3f14-48ad-830f-718e38d81c30_331_dldesign_0_cycle1_af2pred (protein)
chain: GKKAQAIALIDEATALLIAAQAADAETGAKLTAEAVKLLSEAIELAAELNGRAAGLIGRLLALGAAGTISPERLKELAAAAKAEIEAA
B22: design_612_bdadb936-3f14-48ad-830f-718e38d81c30_1324_dldesign_0_cycle1_af2pred (protein)
chain: AFAAAIAALTAAAAATTPALATQLNAVKTAVTNTAKNAQAAPPEVKAATAAKWAEIAQGAVDAALAAAAA
B23: design_613_5efed0bc-64ba-423b-b3f9-a246574e49bb_35_dldesign_0_cycle1_af2pred (protein)
chain: DQARADALIAAVDAAVAAAEAALAEDPELGLAKGAEASALIVEALKASAELSPAERARLAAALNAATARLLKVQAAAREQLA
B24: design_612_bdadb936-3f14-48ad-830f-718e38d81c30_88_dldesign_0_cycle1_af2pred (protein)
chain: AAAAAAGEAALARLETEGAAAAAAAAADPAAAGEEIERVLALQAEVARAHPSVAAEAAAIARRYNAAIARAVVAA
B25: design_612_bdadb936-3f14-48ad-830f-718e38d81c30_1931_dldesign_0_cycle1_af2pred (protein)
chain: SMEELEKKREEAEKGLEEIKELAKKAAEGAKDPATAAATMAEALEKLEEYKETIELAKEVGEELAEKVRAAVNELLANVARAGAVAAA
B26: design_612_bdadb936-3f14-48ad-830f-718e38d81c30_198_dldesign_0_cycle1_af2pred (protein)
chain: DAAVAQGQKLRDAALAALAAATTLAQFNAAAQQGLAALAQITALIVAHPEAGPQLQKLAAEVLAAIEAARARALAA
B27: design_612_bdadb936-3f14-48ad-830f-718e38d81c30_2140_dldesign_0_cycle1_af2pred (protein)
chain: DAAAAALAAAHIAKLNAIAKEGIEAAKKGDPEANAEKAVAKINAAASAAVKEMTALGANGSYITQVLQAAAEAIKKVREAAKKAK
B28: design_612_bdadb936-3f14-48ad-830f-718e38d81c30_1240_dldesign_0_cycle1_af2pred (protein)
chain: GEEEERDERARELVEKGREEAEKYIAAGKVGEAAGVVVEKAAEAHRVAVSPEVKAEINRELAAQIRRIMEAIA
B29: design_612_bdadb936-3f14-48ad-830f-718e38d81c30_1410_dldesign_0_cycle1_af2pred (protein)
chain: MEEIRALAEEALATAEAELATMRAAQEAGDVGTAVDALRVLFRTANEAIRRLRELGGPEEYIERLEAARREAQAILAATARRAIAQA
B30: design_612_bdadb936-3f14-48ad-830f-718e38d81c30_557_dldesign_0_cycle1_af2pred (protein)
chain: MDQAVADRTAEALAKHAKRLLEEGLKLAKEGDLEEAKKKVEAAKQVAEVLKNLGSPKAAELGEKMLEEAKKALEEIKKR
B31: design_613_5efed0bc-64ba-423b-b3f9-a246574e49bb_395_dldesign_0_cycle1_af2pred (protein)
chain: SKTAEDGIKFIKELTEIAKAAAAAGQPKSVVETIRKTLEHATKVFAAAAAEDNPEYAEKVKKAGEEALKEADKAIAA
B32: design_612_bdadb936-3f14-48ad-830f-718e38d81c30_1832_dldesign_0_cycle1_af2pred (protein)
chain: MEKAKELVKKIKELARKIKELAERLKADPSTAEQDLKEVNEALSEALELQKKVAEIGSPEDAEEANKELGKAQRAALEAHRAAAELA
B33: design_612_bdadb936-3f14-48ad-830f-718e38d81c30_608_dldesign_0_cycle1_af2pred (protein)
chain: AALVAQAAADLEAIGARYPALKPAADRALTLTPGLRLLAANTARNALPGSEEEIVEALRRMVEALEAEQARLDAA
B34: design_612_bdadb936-3f14-48ad-830f-718e38d81c30_2117_dldesign_0_cycle1_af2pred (protein)
chain: EEERAAAVNAAMQAIIALQQAGQALEASGDPAAKAKGKEAYAKAGEYQKLLKEYNDDVEKVKEIAKDAAAAAAEYAAAVKKAQAA
B35: design_612_bdadb936-3f14-48ad-830f-718e38d81c30_1730_dldesign_0_cycle1_af2pred (protein)
chain: AAAAAVAKVKAAKEKAKELLEEARKLAKEDPEKAGEVLNKALTYVSKVAAQAAKDGPEAAAAAAKVLGEVLDEVAEIEKLRKEIAA
B36: design_612_bdadb936-3f14-48ad-830f-718e38d81c30_1181_dldesign_0_cycle1_af2pred (protein)
chain: MMEEIKKLTEKGEELLKKGKELAKEGTAEAANKALAYYVEAAEYYEKALRLAKEAGAEEEFIKELEKKLQEAFANANAAAKAAIALTA
B37: design_613_5efed0bc-64ba-423b-b3f9-a246574e49bb_260_dldesign_0_cycle1_af2pred (protein)
chain: AAAVGEGSKLVIEGIKALAEAAQRVAFDPEIQAKLMAQAAKATRALVQGAADPATALELAKKALEEAKKAVKEAEKVLA
B38: design_613_5efed0bc-64ba-423b-b3f9-a246574e49bb_150_dldesign_0_cycle1_af2pred (protein)
chain: GEKEKAVKEAKEAAEETEKVAKEAIKAAKAAGNEAAAKMAEALAKNAKKALEEAKKGTLEEAKKNLKYIESNLKNAKLILEGQ

Target: CD276, Q5ZPR3
Sequence (Q5ZPR3 whole entry): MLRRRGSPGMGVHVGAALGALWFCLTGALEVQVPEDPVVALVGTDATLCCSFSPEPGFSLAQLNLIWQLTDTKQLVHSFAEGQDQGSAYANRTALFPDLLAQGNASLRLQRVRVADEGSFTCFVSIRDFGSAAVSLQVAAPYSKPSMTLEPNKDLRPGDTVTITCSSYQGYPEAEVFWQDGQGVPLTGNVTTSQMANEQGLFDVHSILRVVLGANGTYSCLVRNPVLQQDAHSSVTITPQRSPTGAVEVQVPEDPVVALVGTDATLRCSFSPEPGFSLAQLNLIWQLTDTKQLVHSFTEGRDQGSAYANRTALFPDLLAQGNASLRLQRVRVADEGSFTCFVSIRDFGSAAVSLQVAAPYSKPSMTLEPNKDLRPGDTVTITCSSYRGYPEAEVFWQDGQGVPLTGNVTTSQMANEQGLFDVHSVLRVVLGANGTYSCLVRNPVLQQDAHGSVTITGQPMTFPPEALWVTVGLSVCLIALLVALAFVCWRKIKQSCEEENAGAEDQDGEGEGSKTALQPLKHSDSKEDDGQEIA

Binder	binding in a display sort
B1	not found
B2	not found
B3	not found
B4	not found
B5	not found
B6	not found
B7	not found
B8	not found
B9	not found
B10	not found
B11	not found
B12	not found
B13	not found
B14	not found
B15	not found
B16	not found
B17	not found
B18	not found
B19	not found

Binder	binding in a display sort
B20	not found
B21	not found
B22	not found
B23	not found
B24	not found
B25	not found
B26	not found
B27	not found
B28	not found
B29	binds (active)
B30	not found
B31	not found
B32	not found
B33	not found
B34	not found
B35	not found
B36	not found
B37	not found
B38	not found

From article PMC13494018
